Assay outcomes: PubChem, National Center for Advancing Translational Sciences (NCATS)
TGFb inhibitor = TGF-b pathway inhibition; HepG2 CAGA-GFP TGF-b/SMAD3 reporter, GFP fluorescence, 18 h; TGF-beta stimulated, 500 pg/mL final; Potency, µM (doses to about 46.1 µM), without a hit: at the top dose activity, negative = inhibition, usual class: inhibitors; actives 1.2% (n = 410,000); AID 588855; also: % is scaled to controls: 0 for no effect and ±100 for the full control effect; nearly all actives have a fitted effect of over 65% in size
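Cell-based qHTS in HEPG2 carrying a CAGA-GFP Smad reporter; compounds added before 500 pg/mL final TGF-beta, 18 h incubation at 37 degrees C, GFP fluorescence quantified per cell by imaging cytometry.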
DT40 TDP1 no CPT = qHTS for Inhibitors of human tyrosyl-DNA phosphodiesterase 1 (TDP1): qHTS in cells in absence of CPT | DT40 Tdp1-/- hTDP1 cells, no CPT, ATP luminescence, 48 h | Potency, µM (series often up to 46.2 µM), for inactives: top-dose activity change, negative = growth inhibition, hits mostly inhibitors | actives 15% (n = 420,000); also: % is scaled to controls: 0 for no effect and ±100 for the full control effect; nearly all actives have a fitted effect of over 55% in size
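A cellular qHTS used chicken DT40 cells lacking endogenous Tdp1 but carrying stably transfected human TDP1. Compounds were applied without camptothecin, and cell growth kinetics were judged by ATP-dependent luminescence after ≥48 hr.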
HT1080-NT tox = kills 2HG-producing HT-1080-NT fibrosarcoma cells; HT-1080-NT fibrosarcoma viability, CellTiter-Glo ATP luminescence, 48 h; Potency, µM (top dose mostly 46.1 µM), without a hit: at the top dose activity, negative = less viability, actives largely listed as cytotoxic; actives 1.6% (n = 360,000);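 also: NT is the 2HG producing partner of a matched IDH1 knockdown line; 0% = DMSO-treated cells and -100% = media-only wells without cells; nearly all actives have a fitted effect of over 55% in size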
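A 48-hour cytotoxicity screen used HT-1080-NT cells plated 2 hours before compound delivery. ATP-based CellTiter-Glo luminescence measured viability, normalized to DMSO and no-cell controls.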
HepG2 tox = counter-screen for TGF-b inhibitors: cytotoxicity in HepG2 cells; actives 0.76% (n = 410,000); Potency, µM (highest dose often 46.1 µM), inactives show at the highest dose activity change, negative = cytotoxicity, most hits filed as cytotoxic; HepG2 CAGA-GFP viability, ATP luminescence, 18 h
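CellTiter-Glo luminescence gave cytotoxicity after 18 hours at 37 degrees C. The cells were HepG2 CAGA-GFP in 1% FBS DMEM, stimulated with 500 pg/mL TGF-beta after compound addition. %Activity was normalised to no-cell wells (complete cell-killing) and DMSO (no toxicity), and curves were fitted and classified.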
DT40 TDP1 CPT = DT40-hTDP1 cell growth loss with CPT. chicken DT40 Tdp1-/-;hTDP1 cells + 20 nM CPT, ATP luminescence, 48 h. Potency, µM (series often up to 46.2 µM), inactives show top-dose activity change, negative = growth inhibition, hits mostly inhibitors. actives 12% (n = 420,000). AID 686979; also: % is scaled to controls: 0 for no effect and ±100 for the full control effect; nearly all actives have a fitted effect of over 55% in size
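Chicken DT40 Tdp1-/- cells complemented with human TDP1, 400 cells/well, exposed to compounds plus 20 nM camptothecin for at least 48 h at 37 C; viability read as ATP content by CellTiter-Glo luminescence.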
HT1080 IDH1KD tx = toxicity to HT-1080 IDH1 knockdown cells (counter line); HT-1080 IDH1 knockdown viability, ATP luminescence, 48 h; Potency, µM (titrated, usually from 46.1 µM), inactives show at the top dose activity, negative = toxicity, hits mostly cytotoxic; actives 2% (n = 360,000);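 also: 0% = DMSO wells and -100% = cell-free medium wells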
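CellTiter-Glo luminescence after 48 h compound exposure at 37 degrees C of IDH1-knockdown HT-1080 cells in 5% FBS RPMI. %Activity scaled between DMSO wells and cell-free media wells, with curves fitted and assigned curve classes.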
Active calls of the source: *; ? = inconclusive; / = no result shown; [ ] = dose if it differs, or a comment. Only some compounds are listed: those with a hit (about 17% of all), similar ones and a draw of the others. Calls follow the shape of the dose curve; as a rule, active = well fitted curve in the direction sought with a large enough effect; inconclusive = small, poorly fitted or top-dose-only effect, or another doubt; inactive = no such curve, though single readings can be large; an effect the other way counts as inactive or inconclusive. Potency is read from the fitted curve at half-maximal effect.

SMILES	TGFb inhibitor	DT40 TDP1 no CPT	HT1080-NT tox	HepG2 tox	DT40 TDP1 CPT	HT1080 IDH1KD tx
C[C@H](CO)N1C[C@H](C)[C@@H](CN(C)C(=O)NC2CCCCC2)Oc2c(NC(=O)C3CCCCC3)cccc2C1=O	5.9%	-16.3%	0.0%	-9.0%	-18.7%	5.6%
CSc1ccc(NC(=O)NCCCN2CCN(c3ccccc3F)CC2)cc1	1.9%	20.6µM*	?	-21.7%	20.6µM*	?
Cc1ccccc1C(=O)OCn1nnc2ccccc2c1=O	15.5%	-29.6%	12.7%	4.8%	-24.0%	2.9%
CCCCCCn1c(=O)c(C(=O)N/N=C/c2cccc(F)c2)c(O)c2ccccc21	3.5%	1.03µM*	10.2%	-4.8%	0.92µM*	8.8%
O=C1C2C(C(=O)N1/N=C/c1ccc([N+](=O)[O-])o1)C1C=CC2C12CC2 (stereo not drawn)	?	23.1µM*	?	-101.5%	16.4µM*	?
Cc1cccc(C(C)C)c1NC(=O)C1CCCN1S(=O)(=O)c1cccc2nsnc12 (stereo not drawn)	?	14.6µM*	/	-7.5%	23.1µM*	/
O=C(c1cc2ccccc2c(=O)o1)N1CCCCCC1	-2.1%	-4.0%	?	3.7%	11.3%	?
Cc1cc(C(=O)CSc2nc3ccccc3c(=O)[nH]2)c(C)n1CC1CCCO1 (stereo not drawn)	-10.9%	10.3µM*	?	-38.9%	13µM*	-19.4%
COc1ccc(CCNC(=O)CSCc2ccc([N+](=O)[O-])cc2)cc1OC	-12.9%	25.9µM*	0.8%	-30.7%	25.9µM*	-1.2%
COc1ccccc1C1CN(CCNC(=O)[C@@H]2CSC(=O)N2)Cc2ccccc2O1 (stereo partly drawn)	/	-16.5%	/	/	-0.9%[9.04 µM]	/
CCc1nc2ccc(C(=O)NCCCN(C)C)cn2c1N(C)CCCc1ccccc1	17.5%	?	18.4µM*	-79.4%	?	23.1µM*
CC(=O)N1CCN(C(C(=O)Nc2c(C)cccc2C)c2cccc(F)c2)CC1 (stereo not drawn)	/	0.8%	16.3%	/	1.5%	20.5%
COc1ccc(NC(=O)c2sc3nc(-c4ccc(OC)cc4)cc(C(F)(F)F)c3c2N)cc1	11.4%	1.84µM*	/	-38.1%	2.91µM*	/
CSc1cccc(NC(=O)CCCOc2cc(=O)n(C)c3ccccc23)c1	-1.5%	?	-0.3%	-34.2%	?	-9.9%
CCOC(=O)c1[nH]c2ccc(OC)cc2c1NC(=O)OC	1.3%	-7.2%	9.7%	7.4%	2.5%	8.4%
C=CCn1c(N/N=C/c2ccc(O)cc2)nc2ccccc2c1=O	-16.7%	14.6µM*	5.6%	-47.7%	-36.6%	0.8%
COc1cccc(NC(=O)c2sc3nc(C)c(C(=O)Nc4ccc(C)cc4C)c(-c4ccccc4Cl)c3c2N)c1	-3.3%	?	/	-0.1%	-23.7%	/
COCCN1C(=O)C(CC(=O)Nc2ccccc2)SC1=Nc1ccc(OC)cc1 (stereo not drawn)	-4.1%	-13.0%	-13.1%	-3.9%	-5.7%	-12.5%
CN(CCN(C)C(=O)c1[nH]cnc1C(=O)Nc1ccccc1)C(=O)c1[nH]cnc1C(=O)Nc1ccccc1	12.5%	?	2.9%	-2.2%	-3.1%	5.9%
CN(C)Cc1ccccc1-c1nc(N(C)Cc2ccco2)c2ccccc2n1	/	8.2µM*	/	/	18.4µM*	/
